Most compounds without a hit are left out; they make up all but 21% or so of the library.
CHX counter: Cycloheximide Counterscreen for Small Molecule Inhibitors of Shiga Toxin. cell reporter, cycloheximide protein synthesis inhibition counterscreen. max response, %. actives 12% (n = 300,000). AID 2314, 2010; in the data active = max response mostly above about 13%, no sharp cut-off; inactive = mostly below about 14%; note: read at 38.3 µM for the half of the compounds with a filed dose
Giardia FBPA inh: qHTS Assay for Inhibitors of Fructose-1,6-bisphosphate Aldolase from Giardia Lamblia; A8B2U2; purified Giardia FBPA; Potency, µM (titrated, usually from 59.6 µM), actives largely listed as inhibitors; actives 0.71% (n = 290,000); AID 2451, 2010; note: nearly all actives have a fitted effect of over 55% in size
Target sequence (A8B2U2 whole entry, looked up): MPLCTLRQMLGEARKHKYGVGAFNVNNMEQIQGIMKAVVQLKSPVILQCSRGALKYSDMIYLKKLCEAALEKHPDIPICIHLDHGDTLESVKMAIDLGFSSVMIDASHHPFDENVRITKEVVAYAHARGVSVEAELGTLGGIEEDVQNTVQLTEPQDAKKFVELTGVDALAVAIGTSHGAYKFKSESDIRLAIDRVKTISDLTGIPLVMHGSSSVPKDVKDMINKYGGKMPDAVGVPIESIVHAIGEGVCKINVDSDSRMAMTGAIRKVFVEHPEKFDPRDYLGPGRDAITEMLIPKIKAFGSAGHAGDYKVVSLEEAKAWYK
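Giardia FBPA (40 nM reagent) was preincubated 10 min at RT with compound (up to 57.5 uM final), then substrate plus GAPDH/TPI/NAD/arsenate coupling system with diaphorase/resazurin was added; resorufin fluorescence (525/598 nm) was read after 20 min.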
Shiga inhibitor: A qHTS for Small Molecule Inhibitors of Shiga Toxin | Vero cells, Shiga toxin protein synthesis inhibition reporter | inhibition, % at 38.7 µM | actives 9.2% (n = 290,000) | AID 2315, 2010; in the data active = inhibition mostly above about 28%, no sharp cut-off; inactive = mostly below about 43%
NS1 function inh: qHTS Assay for Inhibitors of Influenza NS1 Protein Function; AID 2326, 2010; Potency, µM (titrated, usually from 46.1 µM); actives 0.4% (n = 270,000); calls by dose curve; note: actives are rising curves; nearly all actives have a fitted effect of over 50% in size
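Recovery from NS1-induced slow growth read by OD600 in budding yeast switched to galactose assay medium (pH 6.0, -URA) at 1:100 dilution. Compound 23 nl per well; the matching strain lacking NS1 serves as control.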
Pf growth 48h: Primary qHTS for delayed death inhibitors of the malarial parasite plastid, 48 hour incubation. P. falciparum luciferase growth in erythrocytes, 48 h. Potency, µM (titrated, usually from 28.7 µM), actives largely listed as inhibitors. actives 5.9% (n = 310,000). AID 504832, 2011
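Luminescence readout; reporter = integrated firefly luciferase in P. falciparum. RBC culture at 2% hematocrit, 0.1% parasitemia final, 37 C/5% CO2; decreased signal taken as growth inhibition.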
Pf growth 96h: Primary qHTS for delayed death inhibitors of the malarial parasite plastid, 96 hour incubation | AID 504834, 2011 | Potency, µM (doses to about 28.7 µM), actives largely listed as inhibitors | actives 6.9% (n = 320,000) | P. falciparum luciferase reporter growth, 96 h
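96 h incubation, 37 C, 5% CO2, of luciferase-reporter P. falciparum-infected RBCs (2% hematocrit, 0.05% parasitemia final) with test compounds; endpoint luminescence.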
Hits are given with their value; i = inactive; ? = inconclusive; nt = not tested or not shown; [ ] = another dose, or the depositor's remark. Unless noted, calls come from the whole dose curve; as a rule, active = well fitted curve in the direction sought with a large enough effect; inconclusive = small, poorly fitted or top-dose-only effect, or another doubt; inactive = no such curve, though single readings can be large; an effect the other way counts as inactive or inconclusive.

SMILES	CHX counter	Giardia FBPA inh	Shiga inhibitor	NS1 function inh	Pf growth 48h	Pf growth 96h
C=CCn1cc(C(=O)NCCN(CC)CC)c(=O)c2cc(S(=O)(=O)N3CCCCCC3)ccc21	i	i	i	i	10.4µM	8.28µM
C=CCN(C(=O)c1csnn1)C(C(=O)NC1CCCC1)c1ccc(OC)cc1 (stereo unspecified)	i	nt	i	i	i	i
COc1ccc(C(=O)NC(C(=O)NCCc2ccc3c(c2)OCCO3)C(C)C)cc1 (stereo unspecified)	21	i	74	nt	i	i
CN(C)c1ccc(CNC(=O)[C@@]2(C)C=C[C@@H](Cc3ccccc3)N2C)cc1	nt	i	nt	nt	nt	nt
Cc1ccc(-c2csc(NC(=O)c3ccco3)n2)cc1C	34	i	149	i	i	0.59µM
C=CCn1cc(C(=O)NCCOC)c(=O)c2cc(S(=O)(=O)N3CCCCCC3)ccc21	i	i	i	i	?	?
Cc1cccc(NS(=O)(=O)c2ccc3c(c2)Cc2cc(S(=O)(=O)Nc4cccc(C)c4C)ccc2-3)c1C	i	i	i	i	9.3µM	i
Cc1cccc(NC(=O)CSc2nnc(CNC(=O)c3ccco3)o2)c1	i	nt	i	i	i	10.4µM
Cc1nc2ccc(NC(=O)Nc3ccnc4cccnc34)cc2o1	nt	i	nt	nt	nt	nt
N#Cc1ccc(OCC(O)CN2CCN(c3ncc(C(F)(F)F)cc3Cl)CC2)cc1 (stereo unspecified)	i	i	i	i	?	i
COc1cccc(Nc2nc(-c3ccc(O)cc3)cs2)c1	34.8	i	i	i	i	i
COC(=O)c1cc(C#N)c(N(C)Cc2ccccc2)nc1C	30.2	i	i	i	nt	?
COc1ccc(-n2c(SCC(=O)Nc3cc(C(=O)O)ccc3C)nc3ccccc3c2=O)cc1Cl	i	i	i	i	?	?
COc1ccc(CNC(=O)c2ccncc2)cc1	i	i	i	i	i	3.3µM
CC1=N/C(=C/c2cc(Br)cc(Br)c2O)C(=O)O1	i	i	i	i	i	?
Cc1ccc(S(=O)(=O)NCCC(=O)NNC(=O)c2ccccc2Cl)cc1C	nt	nt	nt	nt	i	i
O=C(c1ccccc1Cl)N1N=C(c2ccc(Br)cc2)CC1c1nc2ccccc2[nH]1 (stereo unspecified)	17.2	i	i	i	i	i
CC(NC(=O)c1ccccc1NC(=O)c1ccco1)C(=O)O (stereo unspecified)	76.2	i	138.4	i	i	i
COc1cccc(/C=C2\SC(=S)N(CCCC(=O)N(CCO)c3ccccc3)C2=O)c1	i	nt	i	i	11.7µM	1.85µM
COc1cc(-c2noc(-c3cccc(Cl)c3)n2)cc(OC)c1OC	i	i	i	i	i	14.7µM
Cc1ccccc1-c1nc(-c2ccc(NC(=O)c3ccc(Br)o3)cc2)no1	26.9	i	57.1	i	i	?
Cc1nn(-c2ccc(F)cc2)c2nc(N)c(C#N)c(-c3ccc(O)c(O)c3)c12	i	i	i	i	10.4µM	10.4µM
O=C1NC(c2ccc(Cl)cc2)Nc2ccccc21 (stereo unspecified)	i	i	i	i	i	i
O=C(CCl)Nc1cc(S(=O)(=O)N2CCCCCC2)ccc1Cl	i	i	i	i	i	?
CCOC(=O)/C=C(\C)N1N=C(c2ccccc2)CC1c1ccccc1 (stereo unspecified)	42	i	100	nt	i	i
SMILES	CHX counter	Giardia FBPA inh	Shiga inhibitor	NS1 function inh	Pf growth 48h	Pf growth 96h
Cc1ccc2nc(/C(C#N)=C\c3ccc(Oc4ccc(C(F)(F)F)cc4[N+](=O)[O-])cc3)[nH]c2c1	31	i	79	i	i	i
C[C@@H]1CN(Cc2cn(C)nc2-c2cccc(Cl)c2)C[C@H](C)O1	i	i	i	i	i	i
COc1cccc(C(C(=O)NC2CCCC2)N(C(=O)CNC(=O)c2ccco2)c2cccnc2)c1 (stereo unspecified)	i	i	i	i	i	i
Cc1cc(SCC(=O)c2ccccc2)nc(=O)[nH]1	63.3	i	85.2	i	i	i
CCOc1ccccc1N=Nc1c(C)[nH]n(C(N)=S)c1=O	i	i	i	i	i	?
Cc1cc(C)c2cc(C(c3nnnn3CC3CCCO3)N3CCN4CCCC4C3)c(=O)[nH]c2c1 (stereo unspecified)	i	i	i	?	15µM	i[5.75 µM]
Cc1ccc(Nc2nc(=O)c3cccnc3s2)c(Br)c1	19	i	i	i	i	i
COc1cccc(C(CNC(=O)C2CCN(C(=O)Nc3ccccc3)CC2)N(C)C)c1 (stereo unspecified)	nt	nt	nt	nt	?	i
Cc1nc2ccccn2c1C(=O)/C=C/c1ccc(F)cc1	54	i	95	i	i	?
Cc1ccc(CNC(=O)c2ccc(N3CCC4(CC3)CC(c3cccc(Br)c3)=NO4)c(NC(=O)c3ccco3)c2)cc1	nt	nt	nt	nt	1.7µM	3.7µM
CN(C)c1ccc(C(=O)/C=C/c2cccnc2)cc1	46	i	82	i	i	i
O=C(Nc1ccc(NC(=O)c2ccccc2Br)cc1)c1ccccc1	i	i	i	i	i	i
CCn1c(SCC(=O)NC2CCCC2)nnc1-c1ccccn1	i	i	i	i	i	i
O=C(CSc1nc2ccccc2n1S(=O)(=O)c1ccccc1)N1CCCC1	13	i	48	i	i	?
Cc1ncc([N+](=O)[O-])n1CC(=O)Nc1ccc(Br)cc1	i	i	i	i	i	i
O=C(COC(=O)/C=C/c1ccccc1)NNC(=O)c1ccccc1F	nt	nt	nt	nt	i	i
CCOC(=O)C1CCCN(CCCc2ccccc2)C1 (stereo unspecified)	i	i	i	i	i	3.29µM
N#CC1=C(SCC(=O)Nc2ccccc2)NC(=O)CC1c1ccc(O)cc1 (stereo unspecified)	i	i	i	i	nt	5.9µM
Cn1c(NC(=O)C[n+]2cc(-c3ccc(F)cc3)n3c2CCC3)cc(=O)n(C)c1=O	i	i	i	i	3.7µM	0.586µM
C=CCNC(=S)Nc1ccc(N(C)C)cc1	29	i	i	i	i	?
CCN(CC)c1nc2nonc2nc1N(CC)CC	i	i	i	i	i	4.7µM
Cc1nc(-c2ccc(S(=O)(=O)Nc3cccc(Cl)c3)cc2)co1	i	i	i	i	i	?
COc1ccc(-c2csc(NC(=O)Cn3nc(C)cc3C)n2)cc1	i	i	i	i	i	nt
CC1Nc2ncnc(N3CCN(c4ccccc4)CC3)c2N(Cc2ccc(Br)cc2)C1=O (stereo unspecified)	nt	nt	nt	nt	13µM	?
CN(C)c1ccc(N/C=C/C(=O)c2ccco2)cc1	48.9	?	91.1	i	nt	?
SMILES	CHX counter	Giardia FBPA inh	Shiga inhibitor	NS1 function inh	Pf growth 48h	Pf growth 96h
O=C(O)COc1ccc(C(=O)c2cccs2)c(Cl)c1Cl	i	?	i	nt	i	3.8µM
O=C(NCCn1ccc2ccccc21)c1ccc(S(=O)(=O)N2CCCCC2)cc1	i	i	i	?	11.7µM	?
COc1ccc(NC(=O)CSc2ccccc2)cn1	27	i	49	nt	i	i
CCN(CCS(=O)(=O)c1ccc(Cl)cc1)C(=O)Nc1ccccc1	i	i	i	i	?	i
COc1cc2c(cc1OC)C1O[C@](CCCCN3C(=O)c4ccccc4C3=O)(C2)Oc2cc(C)n(Cc3ccccc3)c(=O)c21	i	i[12.9 µM]	i	i	?	2.4µM
Cc1nnc(N2C(=O)C(O)=C(C(=O)c3ccco3)C2c2cccc3ccccc23)s1 (stereo unspecified)	i	i	37	i	i	i
CCN1CCN(CCC(=O)Nc2cccc(C)c2)CC1	i	?	i	i	i	i
